Measurements reported in PubChem BioAssay AID588343 (Broad Institute, 2011).
Screen size: about 1,200 compounds; about 650 (54%) were called active. Roughly 5% stayed inconclusive and do not appear here.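 How the source made its calls: active means signal-lowering curve whose fitted half-maximal concentration is at or below ten times the top valid dose tested; inconclusive means flat curve with 30 to 70% inhibition, or poor fit; inactive means signal increase, flat within 30%, or potency beyond limit.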 So high a share suggests a set chosen from earlier hits. Only a sample is shown. Results with a measured potency or affinity are listed apart.

assay: inhibitors of LMP1-driven NF-kB reporter, dose response, cell-based, HEK293, luciferase, cherry-pick (AID 588343); conditions: HEK293 LMP1 TES2 NF-kB luciferase reporter, 16 h; series mostly up to 35 µM; activity change, negative = inhibition: at the top concentration;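 further: 0% = median of neutral control wells and -100% = MG132 positive control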

Activity change, negative = inhibition, inactive:
COC(CNC(=O)c1ccc(N2CCC3(CC2)OCCO3)c([N+](=O)[O-])c1)OC -6.61%, CC(=O)Nc1ccc(NC(=O)C(c2ccccc2)c2ccccc2)cc1 1.86%, CCOC(=O)[C@H]1[C@H]2COc3ccc(OC)cc3[C@@H]2N2C(=O)CN(C)C(=O)[C@@]12C -6.5%, COc1ccc(C2=NN(C(=O)CSC3=NN4CCCC(=O)N=C4S3)C(c3cccc(OC)c3OC)C2)cc1 (centres undefined) 5.71%, CCOC(=O)Nc1ccc2c(c1)N(C(=O)CN(C)C)c1ccccc1CC2 -14.1%, Cn1c(=O)c2c(ncn2CC(=O)Nc2cc(S(=O)(=O)N3CCCCC3)ccc2O)n(C)c1=O 12%, CCCN1C(=O)C2(SC(NC(C)=O)=NN2C(C)=O)c2cc(C)cc(C)c21 (centres undefined) -12.8%, CCC(C)[C@H](NC(=O)NCc1cccnc1)C(=O)OC (some centres undefined) 9.79%, C=CCN1CCc2cc(O)c(O)cc2C(c2ccccc2)C1 (centres undefined) -0.248%, Cc1ccc(C)c(S(=O)(=O)N2CCN(C(=O)c3ccc(C)s3)CC2)c1 -14.8%, COc1ccccc1-c1ccccc1C1=CC(=O)CC(C)(C)C1=O 20.8%, CCOC(=O)N1CCN(C(=O)C2CCC(=O)N(Cc3ccccc3OC)C2)CC1 (centres undefined) 7.61%, COc1ccc(C(=O)NCCN2CCOCC2)cc1[N+](=O)[O-] 6.07%, CNC(=O)c1[nH]cnc1C(=O)N[C@@H](CCCCNC(=O)OC(C)(C)C)C(=O)OC(C)(C)C 34%, Cc1cccc(C)c1Nc1nc2ccccc2o1 2.89%, OCc1cc(C(O)CNCCCCCCOCCCCc2ccccc2)ccc1O (centres undefined) 6.71%, COc1ccccc1NC(=O)c1c(Nc2ccccc2C)sc(C(=O)Nc2cccc(Cl)c2)c1N 3.23%, O=C(OCc1nc2ccccc2s1)[C@@H]1CCCN1S(=O)(=O)c1ccccc1F 8.66%, C[C@@H](OC(=O)c1[nH]cnc1C(=O)N1CCc2ccccc2C1)c1ccccc1 5.49%, CSCCC(NC(=O)c1ccco1)C(=O)OCC(=O)Nc1ncc(Cl)c(C)c1Cl (centres undefined) 5.14%, O=C(Nc1ccc(Cl)cc1)c1ccco1 2.2%, C[C@H]1C[C@H]2[C@@H]3CCC4=CC(=O)C=C[C@]4(C)[C@@]3(F)[C@@H](O)C[C@]2(C)[C@@]1(O)C(=O)CO -27.3%, CCn1c(CCNC(=O)c2ccc(OC)cc2)nnc1SCc1ccc(Cl)cc1Cl -10.7%, CCC(Oc1ccccc1)C(=O)NC1CCSC1=O (centres undefined) 0.894%, CC1=C(C)C(OCCCl)N(c2cc(O)c(Cl)cc2F)C1=O (centres undefined) -1.48%, CC(C)Cc1ccc([C@H](C)C(=O)O)cc1 10.3%, O=C(C[n+]1ccccc1)N/N=C/c1ccc(O)cc1 12.7%, Cc1ccc(CNC(=O)C2CCN(S(=O)(=O)c3c(C)noc3/C=C/c3ccco3)CC2)cc1 23.8%, C[C@@H]1CN([C@@H](C)CO)C(=O)c2cc(NC(=O)Nc3ccccc3)ccc2O[C@H]1CN(C)C(=O)Nc1cccc2ccccc12 -8.5%, O=C(NN1C(=O)C2C3C=CC(C4CC34)C2C1=O)c1cccc(Cl)c1 (centres undefined) 2.66%, NC(=O)c1ncn([C@@H]2O[C@H](CO)[C@@H](O)[C@H]2O)n1 44.1%, Nc1ccn(C2CCCO2)c(=O)n1 (centres undefined) -9.64%, Nc1ccc(CCNc2ncnc3c2ncn3[C@@H]2O[C@H](CO)[C@@H](O)[C@H]2O)cc1 -19.4%, CCOc1ccccc1/C=C/c1onc(C)c1S(=O)(=O)N1CCC(C(=O)N(CC)CC)CC1 -2.53%, CCCC(=O)NCCCc1nc2ccccc2n1C -6.19%, COc1nc(Nc2nc3ccccc3c(=O)[nH]2)nc2ccc(C)cc12 63.8%, COc1c(S(=O)(=O)N2CCN(c3ccc(F)cc3)CC2)ccc(Cl)c1Cl 0.418%, O=C(CCCOc1ccccc1)N1CCN(c2ccccc2)CC1 -13.6%, Cc1ccc(NC(=S)Nc2cccc(S(=O)(=O)Nc3c(C)n(C)n(-c4ccccc4)c3=O)c2)cc1 -6.17%, Cc1cccc(NC(=O)Nc2c(C)n(C)n(-c3ccccc3)c2=O)c1C 2.9%, C/C(=N\NS(=O)(=O)c1ccc([N+](=O)[O-])cc1)c1cccs1 28.1%, O=C(CCNc1cccc(F)c1)c1cc2ccccc2o1 -15.8%, Cc1ccccc1CC(=O)NCc1cccnc1 2.8%, COc1ccc(-c2ccc3c(c2)S(=O)(=O)c2cccc(C(=O)NCc4cc(C)oc4C(F)(F)F)c2C3=O)cc1OC 64.1%, Cc1ccc(N2CCCCn3c2nc2c3c(=O)n(CC(=O)O)c(=O)n2C)cc1 1.98%, Cc1ccnc(N/C=C(/NC(=O)c2ccccc2)C(=O)N/N=C\c2ccc(F)cc2)n1 -17.7%, COc1ccc(-c2cc(C(F)(F)F)n3nc(C(=O)N4CCOCC4)nc3n2)cc1 -11.3%, O=C(Nc1nnc(N2CCCCCC2)s1)c1cc(-c2ccc(Br)cc2)on1 -2.98%, COCCCNC(=O)CN1C(=O)COc2ccc(S(=O)(=O)N3CCOCC3)cc21 7.21%, CCCSc1nc2cc(S(=O)(=O)N3CCOCC3)ccc2n1CC 13.1%, CN(C)CCN(Cc1ccc(Cl)cc1)c1ccccn1 17.7%, COc1ccc(CC(C)NCC(O)c2ccc(O)c(NC=O)c2)cc1 (centres undefined) 22.3%, CCOC(=O)C1=C(C)NC(C)=C(C(=O)OCC)C1c1cn(-c2ccccc2)nc1-c1ccco1 26.1%, O=C(Nc1cc(S(=O)(=O)N2CCOCC2)ccc1Cl)c1ccncc1 -7.69%, O=C(CSc1nnc(-c2cccc(S(=O)(=O)N3CCOCC3)c2)n1C1CCCCCC1)NCc1ccccc1 14.6%, N=c1c(-c2nc3ccccc3[nH]2)cc(C(=O)c2cccs2)nn1-c1ccccc1 42.9%, CCCC(=O)NCCCc1nc2ccccc2[nH]1 -10.5%, Cc1cc(NC(=O)c2ccc(C)s2)n(-c2nc3ccccc3[nH]2)n1 1.12%, O=c1cc(Cl)nc2ccccn12 -6.86%, COc1ccc2[nH]c3c(=O)n(CCCCC(=O)N4CCC(C(N)=O)CC4)c(=S)[nH]c3c2c1 4.91%, O=C(Cc1ccc(Cl)cc1)NCC(=O)N1CCCCC1 -5.16%, Cc1ccccc1N(C(=O)c1snc(C(N)=O)c1N)C(C(=O)NC1CCCCC1)c1ccc(O)cc1 (centres undefined) 47.4%, S=C1SCN(Cc2ccccc2)CN1Cc1ccco1 -12.8%, CCOc1cc(/C=C2/C(=N)N3N=C(CC)SC3=NC2=O)ccc1OC(=O)c1ccco1 -2.03%, CC(=O)Oc1ccc(C(=O)Nc2cccnc2)cc1 11%, COc1ccc(CCC(=O)Nc2ccc(C)c([N+](=O)[O-])c2)cc1 3.84%, O=C(COc1ccc2ccccc2c1)NCCNC(=O)COc1ccc2ccccc2c1 33.9%, CNC(=O)C1=NCCCc2cc(OC)c(OC)cc21 -2.99%, O=C(NC1CCCCC1)N1CCN(c2ccc([N+](=O)[O-])cc2)CC1 -12.7%, COc1ccc(-n2nc(C(=O)c3cccs3)cc(-c3nc4ccccc4[nH]3)c2=N)cc1 3.98%, CNC(=S)N1N=C(c2cccs2)CC1c1ccc(F)cc1 (centres undefined) 22.4%, O=C(CN1C(=O)C2C3C=CC(C3)C2C1=O)NCCC1=CCCCC1 (centres undefined) 21.8%, O=C(COC(=O)c1ccc(S(=O)(=O)NCc2ccco2)cc1)Nc1ccc(Cl)cn1 -7.56%, O=C(CN(Cc1cccs1)C(=O)CNS(=O)(=O)c1ccccc1)NCc1ccco1 5.03%, CC(=O)Nc1ccc(OCC(O)CNC(C)C)cc1 (centres undefined) 9.4%, CCOc1ccc(NC(=O)Cn2cc(C(=O)CC)c3ccccc32)cc1 7.48%, Cc1ccnc(NC(=O)c2cccc(NC(=O)c3ccc(Cl)c(Cl)c3)c2)c1 15.1%, Cc1cc(OCC(=O)Nc2cnn(CCCC(=O)O)c2)ccc1Cl -10.7%, COc1ccc(NC(=O)Cn2nnc(C(=O)NCc3ccccc3)c2N)c(OC)c1 8.34%, COC(=O)c1cccc(COC(=O)c2ccccc2NC(=O)c2ccco2)c1 -0.414%, COc1cccc(-c2nc(NCc3ccccc3)c3ccccc3n2)c1O 21.1% [at 11 µM], COc1ccc(NC(=O)C[C@H]2C(=O)N(CCc3ccccc3)C[C@@H]2c2ccc(OC)cc2)cc1 18.3%, Cn1cccc1CC(=O)NNC(=S)Nc1ccccc1Cl 3.06%, COc1ccc(C(CNC(=O)Nc2ccccc2)N2CCN(C)CC2)cc1 (centres undefined) -9.47%, O=C(Nc1ccc2c(c1)C(=O)OC2)c1ccc(C(F)(F)F)cc1 -6.81%, COc1ccc(NC(=O)NCCN2CCc3ccccc3C2)cc1 -2.14%, C=CCN(c1ccc(C(=O)Nc2ccc3c(c2)n(C)c(=O)n3C)cc1)S(C)(=O)=O 22%, CCNc1nc(CN2CCOCC2)nc2sc3c(c12)CCC3 14.5%, COc1cccc(C2Nc3ccc4ccccc4c3C3=C2C(=O)CC(C)(C)C3)c1OCC(=O)O (centres undefined) 24.8%, O=C(CN1C(=O)CCOc2ccccc21)Nc1ccc(Cl)c(S(=O)(=O)N2CCOCC2)c1 -6.94%, COc1ccc(C(c2sc3nc(C)nn3c2O)N2CCC(C(N)=O)CC2)cc1OC (centres undefined) -11.1%, CC1=C(CC(=O)O)c2cc(F)ccc2C1=Cc1ccc(S(C)(=O)=O)cc1 1.68%, O=C(Nc1ncc(Br)s1)C(Cc1ccccc1)n1cccc1 (centres undefined) 1.83%, COc1ccc(NC(=O)N(CCN2CCCC2)Cc2cc3cc(OC)c(OC)cc3[nH]c2=O)cc1 -2.6%, CCOC(=O)c1cc(-c2ccccc2)n(CC(=O)Nc2cccc(OC)c2)c1C -5.78%, CC(=NNC(=S)N1CCCCCC1)c1cccc2cccnc12 53%, Cc1ccc2oc(C(=O)Nc3ccc(S(=O)(=O)Nc4onc(C)c4C)cc3)c(C)c2c1 4.12%, COc1ccc(OC)c(S(=O)(=O)NC(C)CCc2ccccc2)c1 (centres undefined) -3.32%, O=C(NCC1CCOCC1)c1ccc(OC2CCN(Cc3ccccn3)CC2)cc1 -4.71%, COCCCNCC1C(Oc2ccc(Cl)cc2)C(=O)N1c1ccccc1C (centres undefined) -5.79%, Cc1sc2ncn(CC(=O)N3CCC(C(N)=O)CC3)c(=O)c2c1S(=O)(=O)N1CCOCC1 -2.58%, CN(C)S(=O)(=O)c1ccc(Cl)c(C(=O)NCCNC(=O)c2cc(S(=O)(=O)N(C)C)ccc2Cl)c1 10.7%, CCN(Cc1ccncc1)C(=O)CCc1ccccc1 5.62%, Cc1ccc(CCNC(=O)CCc2nc3ccccc3[nH]2)cc1 17.2%
